This is an account of results in PubChem BioAssay (NCATS).

Results filed as inconclusive are left out. Values without a mark were called inactive. Calls of active or inactive are those of the source. Calls come from the whole dose curve; as a rule, active = well fitted curve in the direction sought with a large enough effect; inconclusive = small, poorly fitted or top-dose-only effect, or another doubt; inactive = no such curve, though single readings can be large; an effect the other way counts as inactive or inconclusive.

The subject of one test is PA-1. In words: Primary qHTS to identify gynecologic anti-cancer compounds using libraries of approved drugs and bioactive compounds (AID 1345084). Note: nearly all actives have a fitted effect of over 55% in size. Particulars: Gynecologic cancer cell panel viability, ATPlite luminescence, 48 h; series mostly up to 57.5 µM. In a few lines: (§1)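 Cytotoxicity screen measuring ATP content by luciferase luminescence. Each compound is applied at five concentrations for 48 h at 37 C with 5% CO2.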
For orientation: In qHTS, concentration-response curves come from the screen itself.

Another test concerns SKOV3. The description is as above. Particulars: Gynecologic cancer cell panel viability, ATPlite luminescence, 48 h; series mostly up to 57.5 µM. In a few lines: as §1
(ATP-based viability assays read luminescence as a measure of living cells.)

The next test concerns Tov-21-G. The test is described as above. Particulars: Gynecologic cancer cell panel viability, ATPlite luminescence, 48 h; series mostly up to 57.5 µM. In a few lines:
as §1

The test system of the next test is Tov112D. The description is as above. Particulars: Gynecologic cancer cell panel viability, ATPlite luminescence, 48 h; series mostly up to 57.5 µM. In a few lines:
as §1

Test [1] can be described thus: Drug repurposing screens with cells derived from glioblastoma tumor samples (AID 1345199). Note: nearly all actives have a fitted effect of over 40% in size. Note: potency is the fitted concentration of half-maximal effect. Conditions: GBM patient neurospheres viability, ATP luminescence, 48 h. The procedure, abridged: (§2)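 Four patient lines of CD133+ GBM neurospheres were screened at several concentrations; hits were retested in those lines plus three slower-growing GBM lines, using 48-hour treatment and ATP-based viability.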

The next test deals with astro. Described as above. Conditions: viability, ATP luminescence, 48 h; series mostly up to 45.9 µM. In a few lines: as §2
The mark [2] stands for this setting: at 45.9 µM (top of the series), tumour line B.
Where [3] appears, read: at 45.9 µM (top of the series), tumour line D.
Setting [4] is: at 46 µM (top of the series), tumour line A.
The mark [5] stands for this setting: at 46.1 µM (top of the series), tumour line C.
% is set by controls: 0 for no effect and ±100 for the full control effect.

Regarding `O=C(CCOCCOCCOCCOCCC(=O)Nc1c(I)cc(I)c(C(=O)O)c1I)Nc1c(I)cc(I)c(C(=O)O)c1I`, the Potency result with PA-1, in the test on SKOV3, in the test with Tov-21-G and with Tov112D was “inactive” each time.
For `CCc1cc2cc(OC)c(OC)cc2c(Cc2ccccc2)n1`, the Potency entry with PA-1, in the test on SKOV3, in the test with Tov-21-G and with Tov112D was “inactive” each time.
With `CCOC(=O)CN1CCCC1=O`, the Potency entry in the test with PA-1, with SKOV3, in the test with Tov-21-G and in the test with Tov112D was “inactive” each time.
On to `Cc1cnc(NS(=O)(=O)c2ccc(N)cc2)nc1`, for which the Potency entry in the test on PA-1, in the test on SKOV3, in the test with Tov-21-G and in the test with Tov112D was “inactive” each time.
`CCN(CC)CCN`: the Potency result in the test on PA-1, in the test with SKOV3, in the test on Tov-21-G and in the test with Tov112D was “inactive” each time.
For the molecule `N[C@@H](Cc1cc(I)c(O)c(I)c1)C(=O)O`, the Potency entry in the test on PA-1, in the test with SKOV3, in the test with Tov-21-G, with Tov112D and in the test with astro was “inactive” in each case. For the same molecule, the activity, negative = cell killing was 3.22% in test [1] (setting [2]), 2.54% in test [1] (setting [3]), 14.8% in test [1] (setting [4]) and 3.63% in test [1] (setting [5]).
On to `CN(C(=O)C(Cl)Cl)c1ccc(OC(=O)c2ccco2)cc1`, for which the Potency entry in the test on PA-1, with SKOV3, in the test with Tov-21-G, with Tov112D and with astro was “inactive” in each case. In addition, the activity, negative = cell killing in test [1] (setting [2]) is -5.88%; in test [1] (setting [3]), -16.9%; in test [1] (setting [5]), -29.6%. The Potency in test [1] (tumour line A) is 35.5 µM (active).
Regarding `CCOC(=O)OCC/C(SC(=O)OCC)=C(\C)N(C=O)Cc1cnc(C)nc1N`, the Potency entry with PA-1, in the test on SKOV3, in the test with Tov-21-G, with Tov112D and in the test with astro was “inactive” throughout. For the same molecule, the activity, negative = cell killing in test [1] (setting [2]) was -4.41%; in test [1] (setting [3]), -10.3%; in test [1] (setting [4]), -26%; in test [1] (setting [5]), -10.1%.
For `CC(C)(C)C(=O)OCOC(=O)C1N2C(=O)CC2S(=O)(=O)C1(C)C` (centres undefined), the Potency entry in the test on PA-1, in the test on SKOV3, in the test with Tov-21-G, in the test on Tov112D and with astro was “inactive” in each case. Moreover, the activity, negative = cell killing in test [1] (setting [2]) is -8.27%; in test [1] (setting [3]) it was -8.54%; in test [1] (setting [4]) it was -19.2%; in test [1] (setting [5]), -11.5%.
`CCOc1ccc(NS(=O)(=O)c2ccc(N)cc2)nn1`: the Potency result in the test with PA-1, in the test with SKOV3, with Tov-21-G, with Tov112D and in the test on astro was “inactive” throughout. Besides, the activity, negative = cell killing was -20.8% in test [1] (setting [2]), 5.52% in test [1] (setting [3]), -27.9% in test [1] (setting [4]) and 9.99% in test [1] (setting [5]).
`CO[C@@]1(NC(=O)CSC[C@@H](N)C(=O)O)C(=O)N2C(C(=O)O)=C(CSc3nnnn3C)CS[C@@H]21`: the Potency result in the test on PA-1, with SKOV3, with Tov-21-G, in the test with Tov112D and with astro was “inactive” each time. The activity, negative = cell killing in test [1] (setting [2]) is -3.3%; in test [1] (setting [3]), -19.7%; in test [1] (setting [4]), -20.1%; in test [1] (setting [5]), -4.96%.
`CC(C)(C)C(O)/C=C/c1ccc2c(c1)OCO2` (centres undefined): the Potency entry with PA-1, with SKOV3, with Tov-21-G, with Tov112D and with astro was “inactive” each time. Besides, the activity, negative = cell killing was -14.2% in test [1] (setting [2]), -29.5% in test [1] (setting [3]) and 10.3% in test [1] (setting [5]). Besides, the Potency in test [1] (tumour line A) was 15.8 µM (active).
With `O=C(O)Cc1ccc(OCCNC[C@H](O)c2ccccc2)cc1`, the Potency result in the test with PA-1, with SKOV3, in the test with Tov-21-G, in the test on Tov112D and in the test with astro was “inactive” throughout. Also, the activity, negative = cell killing in test [1] (setting [2]) is -8.45%; in test [1] (setting [3]) it was 5.34%; in test [1] (setting [4]) it was -29.2%; in test [1] (setting [5]), 9.13%.
On to `O=P(O)(O)OCC(O)CO` (centres undefined), for which the Potency entry in the test on PA-1, in the test with SKOV3, with Tov-21-G, with Tov112D and in the test with astro was “inactive” throughout. Further, the activity, negative = cell killing in test [1] (setting [2]) is -9.32%; in test [1] (setting [3]), 5.18%; in test [1] (setting [4]) it was -22.7%; in test [1] (setting [5]), -0.918%.
For the molecule `O=C(O)c1ccccc1Nc1cc(Cl)ccc1C(=O)O`, the Potency result in the test on PA-1, in the test with SKOV3, with Tov-21-G, in the test with Tov112D and with astro was “inactive” throughout. In addition, the activity, negative = cell killing is -6.14% in test [1] (setting [2]), -11.1% in test [1] (setting [3]), -27.3% in test [1] (setting [4]) and 1.8% in test [1] (setting [5]).
With `O=C(CCCCC(=O)Nc1c(I)cc(I)c(C(=O)O)c1I)Nc1c(I)cc(I)c(C(=O)O)c1I`, the Potency entry with PA-1, in the test on SKOV3, in the test on Tov-21-G, in the test with Tov112D and with astro was “inactive” each time. For the same molecule, the activity, negative = cell killing was 0.519% in test [1] (setting [2]), -19.2% in test [1] (setting [3]), -28.1% in test [1] (setting [4]) and 4.23% in test [1] (setting [5]).
With `O=C(O)CCCC[C@@H]1SC[C@@H]2NC(=O)N[C@@H]21`, the Potency entry with PA-1, in the test on SKOV3, with Tov-21-G, in the test with Tov112D and in the test with astro was “inactive” throughout. Moreover, the results for the activity, negative = cell killing in test [1] (setting [2]), in test [1] (setting [3]) and in test [1] (setting [5]) were -20.7%, -14.6% and -26%, respectively. For the same molecule, the Potency in test [1] (tumour line A) was 17.8 µM (active).
Consider `CC1c2ccccc2CN1NC(=O)c1ccc(Cl)c(S(N)(=O)=O)c1` (centres undefined), for which the Potency entry with PA-1, with SKOV3, in the test on Tov-21-G, in the test on Tov112D and with astro was “inactive” in each case. Further, the activity, negative = cell killing in test [1] (setting [2]) is -2.5%; in test [1] (setting [3]) it was -6.17%; in test [1] (setting [4]), -22.8%; in test [1] (setting [5]), -11.2%.
`CN(C)C(=O)CNC(=O)Cc1ccccc1`: the Potency result with PA-1, in the test on SKOV3, in the test on Tov-21-G, in the test on Tov112D and in the test with astro was “inactive” in each case. Also, the activity, negative = cell killing was -9.58% in test [1] (setting [2]), -2.49% in test [1] (setting [3]), -22.3% in test [1] (setting [4]) and 4.09% in test [1] (setting [5]).
Regarding `CCOC(=O)NNc1ccc(N(CC)CC(C)O)nn1` (centres undefined), the Potency result in the test with PA-1, in the test with SKOV3, in the test with Tov-21-G, in the test on Tov112D and in the test on astro was “inactive” throughout. The activity, negative = cell killing in test [1] (setting [2]) was -1.62%; in test [1] (setting [3]), -9.84%; in test [1] (setting [4]), -25.2%; in test [1] (setting [5]), 10.8%.
Consider `CC(C)=CCC/C(C)=C/CC/C(C)=C/CCC(=O)OC/C=C(\C)CCC=C(C)C`, for which the Potency entry in the test with PA-1, in the test on SKOV3, in the test with Tov-21-G, with Tov112D and in the test on astro was “inactive” in each case. Besides, the values for the activity, negative = cell killing in test [1] (setting [2]), in test [1] (setting [3]) and in test [1] (setting [5]) were -1.59%, -0.887% and -6.49%, respectively. In addition, the Potency in test [1] (tumour line A) is 35.5 µM (active).
